PubChem BioAssay (EPA / NIEHS)
Active and inactive are the calls of the source. How the source made its calls: active means hit-call score of the fitted dose curve at least 0.9, where 1 is the maximum; inactive means score below 0.9.

Experiments:
Conditions in all cases: mRNA level, 48 h; actives raise or lower the signal
CYP3A5 (gene 1577) = test: LTEA_HepaRG_CYP3A5: Life Technologies and Expression Analysis (LTEA) Assay for CYP3A5 using HepaRG (AID 2283493)
Method in brief: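 mRNA induction or loss of CYP3A5 assessed in HepaRG after 48 h dosing, 100 uM top concentration, duplicate wells; TaqMan qRT-PCR with ACTB, GAPDH, POLR2A normalization; 0.5% DMSO as negative control.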

[1] = read-out: Fatty Acid-Binding Protein 1 (FABP1), FABP1 (gene 2168); test: LTEA_HepaRG_FABP1: Life Technologies and Expression Analysis (LTEA) Assay for Fatty Acid-Binding Protein 1 (FABP1) using HepaRG (AID 2283494)
Method in brief: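 Differentiated human HepaRG cells exposed 48 h in serum-free induction medium to eight half-log concentrations up to 100 uM (0.5% DMSO), duplicate. FABP1 mRNA by qRT-PCR, normalised to ACTB, GAPDH, POLR2A; bidirectional fitting against DMSO.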

[2] = read-out: Glutathione S-Transferase (GSTA2), GSTA2 (gene 2939); test: LTEA_HepaRG_GSTA2: Life Technologies and Expression Analysis (LTEA) Assay for Glutathione S-Transferase (GSTA2) using HepaRG (AID 2283497)
Method in brief: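 Differentiated human HepaRG cells were exposed in duplicate for 48 h in serum-free induction medium, 8 points from 100 uM top in half-log steps, 0.5% DMSO. GSTA2 mRNA was measured by TaqMan qRT-PCR, normalized to ACTB, GAPDH and POLR2A; bidirectional fit versus DMSO.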

[3] = read-out: Glutamate-cysteine ligase catalytic (GCLC), GCLC (gene 2729); test: LTEA_HepaRG_GCLC: Life Technologies and Expression Analysis (LTEA) Assay for Glutamate-cysteine ligase catalytic (GCLC) using HepaRG (AID 2283498)
Method in brief: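 Differentiated HepaRG cells exposed 48 h in serum-free induction medium, eight-point half-log series topping at 100 uM in 0.5% DMSO, duplicates. GCLC mRNA by qRT-PCR normalized to ACTB, GAPDH and POLR2A, fitted bidirectionally versus DMSO.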

[4] = read-out: growth arrest and DNA damage 45 (GADD45G), GADD45G (gene 10912); test: LTEA_HepaRG_GADD45G: Life Technologies and Expression Analysis (LTEA) Assay for growth arrest and DNA damage 45 (GADD45G) using HepaRG (AID 2283499)
Method in brief: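 Gain or loss of GADD45G mRNA, quantified by TaqMan qRT-PCR against three housekeeping genes, is fitted in both directions relative to 0.5% DMSO. Human HepaRG cultures receive test chemical for 48 h at up to 100 uM.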

[5] = read-out: Glutamate-cysteine ligase regulatory (GCLM), GCLM (gene 2730); test: LTEA_HepaRG_GCLM: Life Technologies and Expression Analysis (LTEA) Assay for Glutamate-cysteine ligase regulatory (GCLM) using HepaRG (AID 2283500)
Method in brief: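 Human liver HepaRG cultures receive test chemicals for 48 hours at up to 100 uM in 0.5% DMSO. GCLM expression is measured by qRT-PCR and analysed for increases or decreases against vehicle.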

[6] = read-out: Glutathione S-transferase M3 (GSTM3), GSTM3 (gene 2947); test: LTEA_HepaRG_GSTM3: Life Technologies and Expression Analysis (LTEA) Assay for Glutathione S-transferase M3 (GSTM3) using HepaRG (AID 2283501)
Method in brief: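 HepaRG, plated 48 h, then serum-free induction medium; test chemical 48 h, duplicate; 100 uM top, half-log x8, 0.5% DMSO. Read-out: GSTM3 mRNA (TaqMan qRT-PCR, Fluidigm array). Bidirectional fit vs DMSO.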

[7] = read-out: Heat shock 70 kDa protein 1 (HSPA1A), gene 3303; test: LTEA_HepaRG_HSPA1A: Life Technologies and Expression Analysis (LTEA) Assay for Heat shock 70 kDa protein 1 (HSPA1A) using HepaRG (AID 2283502)
Method in brief: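 HSPA1A induction in human HepaRG liver cells is measured after 48 h of chemical treatment (100 uM maximum, 0.5% DMSO vehicle). Expression comes from qRT-PCR normalized to endogenous controls.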

[8] = read-out: Hypoxia-inducible factor 1-alpha (Homo sapiens) (UniProt Q16665); test: LTEA_HepaRG_HIF1A: Life Technologies and Expression Analysis (LTEA) Assay for Hypoxia-inducible factor 1 (HIF1A) Trancription factor using HepaRG (AID 2283503);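 further: HIF1A transcript by TaqMan qRT-PCR normalized to ACTB GAPDH and POLR2A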
Method in brief: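 HepaRG, 48 h exposure, 8-pt half-log series from 100 uM, 0.5% DMSO vehicle, duplicates. Readout: HIF1A transcript by qRT-PCR (Fluidigm array), housekeeping-normalised. Bidirectional curve fit vs DMSO baseline.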

[9] = read-out: 3-Hydroxy-3-Methylglutaryl-CoA Synthase 2 (HMGCS2), HMGCS2 (gene 3158); test: LTEA_HepaRG_HMGCS2: Life Technologies and Expression Analysis (LTEA) Assay for 3-Hydroxy-3-Methylglutaryl-CoA Synthase 2 (HMGCS2) using HepaRG (AID 2283504)
Method in brief: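 HepaRG, plated 48 h then switched to serum-free induction media; cmpd 8-pt, max 100 uM, 1/2-log, 0.5% DMSO, n=2, 48 h. HMGCS2 mRNA by Fluidigm TaqMan qRT-PCR, ACTB/GAPDH/POLR2A norm; bidirectional fit vs DMSO.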

HGF (gene 3082) = test: LTEA_HepaRG_HGF: Life Technologies and Expression Analysis (LTEA) Assay for Hepatocyte Growth Facto (HGF) using HepaRG (AID 2283505)
Method in brief: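 Read-out is HGF transcript level by qRT-PCR, normalized to three housekeeping genes, fitted bidirectionally against 0.5% DMSO vehicle. Human HepaRG cells received test chemicals for 48 h at up to 100 uM.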

[10] = read-out: Insulin Like Growth Factor 1 (IGF1), IGF1 (gene 3479); test: LTEA_HepaRG_IGF1: Life Technologies and Expression Analysis (LTEA) Assay for Insulin Like Growth Factor 1 (IGF1) using HepaRG (AID 2283506)
Method in brief: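 Using human HepaRG liver cells, IGF1 transcript induction or suppression is measured 48 h after dosing across eight concentrations capped at 100 uM. Values derive from bidirectional concentration-response fitting with DMSO as baseline.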

[11] = read-out: Intercellular Adhesion Molecule 1 (ICAM1), ICAM1 (gene 3383); test: LTEA_HepaRG_ICAM1: Life Technologies and Expression Analysis (LTEA) Assay for Intercellular Adhesion Molecule 1 (ICAM1) using HepaRG (AID 2283507)
Method in brief: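 Readout is qRT-PCR mRNA level, normalized to three housekeeping genes and fitted bidirectionally against 0.5% DMSO vehicle. Human HepaRG cultures received compound for 48 h, top concentration 100 uM with half-log dilutions.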

[12] = read-out: Insulin-like growth factor-binding protein 1 (IGFBP1), IGFBP1 (gene 3484); test: LTEA_HepaRG_IGFBP1: Life Technologies and Expression Analysis (LTEA) Assay for Insulin-like growth factor-binding protein 1 (IGFBP1) using HepaRG (AID 2283508)
Method in brief: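 Thawed HepaRG cells are plated for 48 h, switched to serum-free induction medium, then dosed in duplicate for another 48 h (100 uM top, half-log steps). Lysates in RLT go to qRT-PCR, and gain or loss of signal is fitted relative to vehicle.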

[13] = read-out: Interleukin 6 (IL6), IL6 (gene 3569); test: LTEA_HepaRG_IL6: Life Technologies and Expression Analysis (LTEA) Assay for Interleukin 6 (IL6) using HepaRG (AID 2283509)
Method in brief: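 HepaRG cells exposed in duplicate for 48 h to eight half-log concentrations, top 100 uM, in 0.5% DMSO serum-free induction medium. mRNA measured by qRT-PCR, normalized to ACTB, GAPDH and POLR2A. Bidirectional fit versus DMSO.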

[14] = read-out: Interleukin 6 Receptor (IL6R), IL6R (gene 3570); test: LTEA_HepaRG_IL6R: Life Technologies and Expression Analysis (LTEA) Assay for Interleukin 6 Receptor (IL6R) using HepaRG (AID 2283510)
Method in brief: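 Concentration-response in human liver HepaRG cells: eight concentrations from 100 uM downward by half-logs, 48 h exposure, 0.5% DMSO vehicle. IL6R mRNA change measured by qRT-PCR and fitted in both directions relative to vehicle.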

[15] = read-out: Potassium channel subfamily K member 1 (KCNK1), KCNK1 (gene 3775); test: LTEA_HepaRG_KCNK1: Life Technologies and Expression Analysis (LTEA) Assay for Potassium channel subfamily K member 1 (KCNK1) using HepaRG (AID 2283511)
Method in brief: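 Differentiated HepaRG cells, 48 h exposure in serum-free induction medium with 0.5% DMSO; 8 concentrations, half-log from 100 uM, duplicate. KCNK1 mRNA by qRT-PCR, normalized to ACTB, GAPDH, POLR2A; bidirectional fit vs DMSO.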

[16] = read-out: Keratin 19 (KRT19), KRT19 (gene 3880); test: LTEA_HepaRG_KRT19: Life Technologies and Expression Analysis (LTEA) Assay for Keratin 19 (KRT19) using HepaRG (AID 2283512)
Method in brief: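 KRT19 transcript levels, measured by Fluidigm qRT-PCR against three housekeeping genes, are fitted for gain or loss of signal relative to DMSO. Human HepaRG cells receive test chemicals (top 100 uM, half-log steps, 0.5% DMSO) for 48 hours.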

Measured: outcome

Sequence of Hypoxia-inducible factor 1-alpha (Homo sapiens) (Q16665 whole entry, looked up): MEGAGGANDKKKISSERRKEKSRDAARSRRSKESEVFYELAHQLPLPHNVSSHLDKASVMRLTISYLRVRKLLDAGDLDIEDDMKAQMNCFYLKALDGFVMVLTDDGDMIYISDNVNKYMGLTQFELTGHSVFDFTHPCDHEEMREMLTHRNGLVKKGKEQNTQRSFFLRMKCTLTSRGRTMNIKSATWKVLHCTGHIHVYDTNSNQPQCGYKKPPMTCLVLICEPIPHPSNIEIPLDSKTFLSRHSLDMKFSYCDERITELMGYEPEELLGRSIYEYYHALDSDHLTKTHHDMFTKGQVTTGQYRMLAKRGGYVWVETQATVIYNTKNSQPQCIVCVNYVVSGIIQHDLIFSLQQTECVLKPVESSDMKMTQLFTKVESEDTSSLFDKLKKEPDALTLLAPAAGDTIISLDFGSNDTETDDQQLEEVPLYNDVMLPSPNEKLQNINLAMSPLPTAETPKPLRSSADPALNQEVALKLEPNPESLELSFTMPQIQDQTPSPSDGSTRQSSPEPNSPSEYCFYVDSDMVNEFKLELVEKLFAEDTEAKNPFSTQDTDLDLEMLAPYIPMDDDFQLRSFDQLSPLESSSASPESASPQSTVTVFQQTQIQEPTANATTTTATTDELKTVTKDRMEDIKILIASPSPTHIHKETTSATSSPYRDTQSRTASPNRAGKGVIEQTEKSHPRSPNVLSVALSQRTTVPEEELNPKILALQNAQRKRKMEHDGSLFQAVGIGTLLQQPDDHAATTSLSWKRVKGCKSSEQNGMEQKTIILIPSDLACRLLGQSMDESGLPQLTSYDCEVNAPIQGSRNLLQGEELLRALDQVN

c1cc[n+]2c(c1)-c1cccc[n+]1CC2
inactive: all assays above
